Screening results (PubChem BioAssay)
A selection: hits, their analogues and other compounds. The true share with any hit is near 4.1%.
FBA Mtb inh – Mtb FBA enzyme inhibitors, primary screen, biochemical, fluorescence, strain H37Rv. purified M. tuberculosis FBA, fluorescence read-out. inhibition, % at 1 µM. hit rate 2.3% among 360,000. AID 588726, 2011;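 further: 0% = vehicle and 100% = reference inhibitor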
GDH-TPI counter-1 – GDH-TPI coupling enzyme inhibitors, primary screen, artefact control for M. tuberculosis FBA inhibitor project, biochemical, absorbance, full deck; AID 588335, 2011; hit rate 1.2% among 360,000; GDH-TPI coupled enzyme counterscreen, NADH absorbance; inhibition, % at 4.8 µM; in the data active means inhibition above about 30%;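 further: 0% = DMSO wells and 100% = wells lacking the enzyme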
BH1578 lux ind – inducers of Vibrio cholerae quorum light production without autoinducers, primary screen, BH1578 luxS cqsA deficient, single point. V. cholerae BH1578 lux reporter, luminescence, 6 h. activation, % at 18.7 µM. hit rate 0.16% among 350,000; in the data active means activation mostly above about 9.7%, no sharp cut-off
RecA intein inh – Mtb RecA intein splicing inhibitors, primary screen, biochemical, fluorescence, HTS | inhibition, % (test concentration not listed) | Protein RecA (Mycobacterium tuberculosis (strain ATCC 25618 / H37Rv)), P9WHJ3 | hit rate 0.75% among 290,000 | cell-free RecA intein splicing; in the data active means inhibition above about 30%;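 further: 0% = vehicle wells and 100% = reference inhibitor control wells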
Target sequence (P9WHJ3 whole entry, looked up): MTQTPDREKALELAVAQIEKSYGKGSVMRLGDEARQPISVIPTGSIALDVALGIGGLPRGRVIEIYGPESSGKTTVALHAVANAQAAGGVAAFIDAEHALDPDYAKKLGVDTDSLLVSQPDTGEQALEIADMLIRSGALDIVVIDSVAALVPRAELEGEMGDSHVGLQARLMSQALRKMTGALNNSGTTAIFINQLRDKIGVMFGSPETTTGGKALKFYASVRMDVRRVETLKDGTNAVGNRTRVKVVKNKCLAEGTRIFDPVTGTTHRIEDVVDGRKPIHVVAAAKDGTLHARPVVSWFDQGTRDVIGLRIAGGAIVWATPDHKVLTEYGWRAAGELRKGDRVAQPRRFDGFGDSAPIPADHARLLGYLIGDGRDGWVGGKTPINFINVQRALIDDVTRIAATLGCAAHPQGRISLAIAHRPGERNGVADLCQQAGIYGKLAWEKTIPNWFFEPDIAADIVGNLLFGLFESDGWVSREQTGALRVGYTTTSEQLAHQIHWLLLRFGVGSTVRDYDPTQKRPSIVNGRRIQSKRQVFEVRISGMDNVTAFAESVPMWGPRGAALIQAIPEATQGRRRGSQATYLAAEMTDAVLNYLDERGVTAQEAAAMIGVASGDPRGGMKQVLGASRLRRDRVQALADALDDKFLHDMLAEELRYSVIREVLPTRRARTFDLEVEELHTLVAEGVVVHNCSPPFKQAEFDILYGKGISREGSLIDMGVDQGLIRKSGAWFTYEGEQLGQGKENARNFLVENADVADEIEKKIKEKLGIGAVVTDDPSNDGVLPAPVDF
Rv3671c inh – Rv3671c serine protease inhibitors, primary screen, biochemical, fluorescence polarization, M. tuberculosis H37Rv; P9WHR9; inhibition, % at 5.96 µM; hit rate 0.048% among 320,000; AID 2606, 2010; in the data active means inhibition above about 38%;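 further: extracellular domain of Rv3671c used as enzyme; 0% = enzyme with DMSO and 100% = no enzyme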
UGM FP inh – M. tuberculosis UGM enzyme inhibitors, primary screen, biochemical, fluorescence polarization, single point. inhibition, % at 10 µM. AID 504406, 2011. purified UGM, fluorescence polarization probe displacement. UDP-galactopyranose mutase (Mycobacterium tuberculosis (strain ATCC 25618 / H37Rv)), …. hit rate 0.06% among 320,000; in the data active means inhibition above about 10%, passing the limit was not always enough
Mtb FBA inh conf – M. tuberculosis aldolase blockers, biochemical, fluorescence, strain H37Rv, confirmation; shares compounds with FBA Mtb inh; purified M. tuberculosis FBA, fluorescence read-out; inhibition, % at 1 µM; hit rate 78% among 5,600;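 further: 0% = vehicle wells and 100% = reference inhibitor wells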
GDH-TPI counter-2 – GDH-TPI coupling enzyme inhibitors, artefact control for M. tuberculosis FBA inhibitor project, biochemical, fluorescence, high throughput | GDH-TPI coupled enzyme counterscreen | hit rate 81% among 5,600 | inhibition, % at 1 µM | shares compounds with FBA Mtb inh | AID 652141, 2013; in the data active means inhibition above about 10%
GDH-TPI dose – GDH-TPI coupling enzyme inhibitors, dose response, artefact control for M. tuberculosis FBA inhibitor project, biochemical, fluorescence, IC50. shares compounds with FBA Mtb inh. AID 652145, 2013. hit rate 79% among 170. IC50, µM. GDH-TPI coupled enzyme assay, artifact counterscreen; call rule not given here
An asterisk follows results filed as active; i = inactive; . = not tested or not shown; + = active, no number. Unless noted, no stated cut-off is given here; in the data, active means inhibition above about 27%; inactive means the rest.

SMILES | FBA Mtb inh | GDH-TPI counter-1 | BH1578 lux ind | RecA intein inh | Rv3671c inh | UGM FP inh | Mtb FBA inh conf | GDH-TPI counter-2 | others
c1csc(-c2nc3c4ccccc4c4ccccc4c3[nH]2)c1 | 58* | 7 | 1 | 13 | -39 | -1 | + | +
CCOC(=O)Nc1nnc(-c2ccc(OC)c(OC)c2)s1 | 62* | 12 | 0 | 2 | 5 | 0 | 72* | 58*
CC1(c2nc3ccccc3[nH]2)CCC(=O)N1Cc1ccc(F)cc1 (stereo unspecified) | 1 | . | . | . | . | . | . | .
Cc1cc(=O)c2ccc(C(F)(F)F)cc2[nH]1 | 3 | 8 | 0 | -2 | -6 | 2 | . | .
CCCCN(C=O)c1c(CC)nc2ccc(C(=O)NCCOc3ccc(OC)cc3)cn12 | 2 | 9 | 0 | . | . | . | . | .
CCCSc1nnc(NC(=O)c2sc3nc(-c4cccs4)ccc3c2N)s1 | 43* | 37* | -1 | -25 | 0 | 3 | 153* | 116*
COC(=O)c1cc2c(=O)n3ccccc3nc2n(Cc2cccnc2)c1=N | . | . | . | -141 | 2 | -3 | . | .
COc1ccc(-c2cc(C(F)(F)F)n3nc(C(=O)N4CCCC4)cc3n2)cc1 | 0 | 3 | -1 | -2 | 1 | 1 | . | .
O=C(O)COc1ccccc1-c1nc(-c2ccccc2)c(-c2ccccc2)[nH]1 | 88* | 6 | -1 | 7 | -2 | 1 | 53* | 29*
CCc1nnc(NS(=O)(=O)c2ccc(NC(=O)c3ccc([N+](=O)[O-])s3)cc2)s1 | -2 | 25 | 0 | . | . | . | . | .
CC(=O)Nc1nnc(-c2ccccn2)o1 | 31* | -2 | 0 | 0 | -7 | 2 | + | 153*
NC1=CC(=O)c2cccc3cccc1c23 | . | . | . | -10 | 14 | 2 | . | .
CCOC(=O)[C@H]1[C@H]2COc3ccc(C)cc3[C@@H]2N2C(=O)CN(Cc3ccco3)C(=O)[C@@]12C | 3 | 0 | 0 | . | -4 | -1 | . | .
Cc1ccc(C)c(S(=O)(=O)Nc2ccc(C(=O)NCCCN3CCCC3=O)cc2)c1 | -2 | 5 | 0 | 4 | 2 | -1 | . | .
Cc1cn(CC(C)C)c(=O)n(-c2ccccc2)c1=O | -3 | -5 | i | . | . | . | . | .
COc1ccc2c(COC(=O)[C@@H]3CCCN3S(=O)(=O)c3ccc(Cl)cc3)cc(=O)oc2c1 | 51* | 7 | -5 | . | . | . | 102* | 76*
NC(=NCc1ccccc1)NC(=O)c1nc(Cl)c(N)nc1N | 37* | 15 | 0 | -1 | -3 | 0 | 32* | 37*
Cc1ccc(/C=N/NC(=O)c2c(C)nc3ccc(Br)cn23)cc1 | -2 | 12 | i | 0 | 4 | 1 | . | .
COc1ccc(C2CC(c3cccc(Br)c3)=NN2c2ccc(S(N)(=O)=O)cc2)cc1 (stereo unspecified) | 102* | 15 | i | . | . | . | 42* | 31*
CCCCC(SCC(=O)Nc1ccccc1)C(=O)O (stereo unspecified) | 67* | 7 | 0 | -1 | 4 | 0 | 186* | 160*
Cc1cc(OCC(=O)NCCN2CCOCC2)c2c(C)c(C)c(=O)oc2c1 | 52* | 10 | 0 | -5 | 1 | -5 | -6 | -6
Cc1c(C)c2ccc(OCC(=O)NCCN3CCOCC3)cc2oc1=O | 97* | 6 | -2 | 0 | -2 | -1 | -6 | -3
CCCc1cc(=O)oc2cc(Oc3ncccn3)ccc12 | 17 | -11 | i | -1 | 4 | 0 | . | .
COc1ccc(/C=N/NC(=O)c2cc(-c3ccccc3OC)nc3ccccc23)cc1COC(C)=O | -1 | 11 | -5 | 8 | -25 | 1 | . | .
Cc1nc2cc3ccccc3cc2c(=O)[nH]1 | 67* | 19 | 1 | 0 | 8 | -1 | 2 | -4
SMILES | FBA Mtb inh | GDH-TPI counter-1 | BH1578 lux ind | RecA intein inh | Rv3671c inh | UGM FP inh | Mtb FBA inh conf | GDH-TPI counter-2 | others
COC(=O)c1cc2c(s1)-c1ccc(OC)cc1CC2 | 109* | 18 | 0 | -7 | -5 | -2 | 107* | 94*
COC(=O)C1C(O)=C(C=NC2CCCCC2)C(=O)CC1(C)C (stereo unspecified) | 28* | -2 | -1 | -1 | 7 | 1 | 147* | 115*
CCCCn1c(CCCNC(=O)c2ccco2)nc2ccccc21 | 0 | -3 | i | 3 | 5 | 1 | . | .
c1ccc(N2CC3CCc4ccccc4C3=N2)cc1 (stereo unspecified) | 58* | 5 | -1 | . | 16 | -2 | 46* | 31*
O=C(CSCc1ccc(Cl)cc1)Nc1ccc(O)cc1C(=O)O | 7 | -9 | 0 | -17 | 4 | 0 | . | .
c1ccc(-c2nc3ccccn3c2-c2ccccc2)cc1 | 29* | 16 | 0 | 14 | 5 | 2 | 0 | -3
Cc1cc(N2CCN(C(=O)c3ccco3)CC2)n2ncc(-c3ccccc3)c2n1 | 2 | 14 | i | 2 | 2 | 1 | . | .
CN(C)CCSc1nc(N)c2c3c(sc2n1)CN(C)CC3 | 38* | 27 | 0 | -3 | -10 | 2 | 73* | 62*
Cc1ccc(-c2nc(CN(C)C)cc(CN(C)C)c2O)cc1 | 80* | 26 | 7 | . | 3 | 0 | 5 | -5
CCc1ccc(-c2nc3ccc(Br)cc3c(C(=O)O)c2C)s1 | 38* | 18 | -1 | -1 | . | 2 | 60* | 45*
